Measurements published in PubChem BioAssay (Tox21).
Records with an inconclusive call do not appear. Activity calls are given as the source filed them. Calls follow the shape of the dose curve; as a rule, active = well fitted curve in the direction sought with a large enough effect in the repeat runs; inconclusive = weak or mixed curves; inactive = no such curve, though single readings can be large; an effect the other way counts as inactive or inconclusive.

Test: qHTS assay to identify small molecule antagonists of the estrogen related receptor (ERR) signaling pathway - cell viability counter screen (AID 1224818)
Settings: ERR reporter cell line viability counter screen; series mostly up to 46.1 µM; viability change, negative = cytotoxic: at the top concentration
Method in brief: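 ERR cells, 2,000 per well, compound added after 6 h and incubated 17.5 h at 37 C. Viability read by CellTiter-Fluor fluorescence after a further 30 min at 37 C.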
% is scaled to controls: 0 for no effect and ±100 for the full control effect.

Row | Compound | Potency | viability change, negative = cytotoxic
1 | Cc1[nH]c(=O)c(C#N)cc1-c1ccncc1 | inactive | 
2 | CN1C(C(=O)Nc2ccccn2)=C(O)c2ccccc2S1(=O)=O |  | 0.897% (inactive)
3 | CN(C)c1nc(N(C)C)nc(N(C)C)n1 |  | 9.7% (inactive)
4 | CC(C(=O)O)c1cccc(C(=O)c2ccccc2)c1 (stereo not drawn) |  | 9.47% (inactive)
5 | C[C@]12CCC(=O)C=C1CC[C@@H]1[C@@H]2C(=O)C[C@@]2(C)[C@H]1CC[C@]2(O)C(=O)CO |  | 0.122% (inactive)
6 | Oc1ccc(O)cc1 |  | -16.7% (inactive)

Test: qHTS assay to identify small molecule antagonists of the estrogen related receptor signaling pathway with the pleiotropic PPARgamma coactivator (PGC) cell viability counter screen (AID 1224822)
Settings: ERR/PGC reporter cell line viability counter screen; series mostly up to 46.1 µM; viability change, negative = cytotoxic: at the top concentration
Method in brief: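 PGC/ERR cells rested 6 h, then compound-treated 17.5 h at 37 C. CellTiter-Fluor added for 30 min at 37 C, viability measured by fluorescence intensity.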

Row | Compound | Potency | viability change, negative = cytotoxic
7 | Cc1[nH]c(=O)c(C#N)cc1-c1ccncc1 | inactive | 
8 | CN1C(C(=O)Nc2ccccn2)=C(O)c2ccccc2S1(=O)=O |  | -4.77% (inactive)
9 | CN(C)c1nc(N(C)C)nc(N(C)C)n1 |  | 6.69% (inactive)
10 | Cn1cnc([N+](=O)[O-])c1Sc1ncnc2nc[nH]c12 |  | -12.2% (inactive)
11 | CC(C(=O)O)c1cccc(C(=O)c2ccccc2)c1 (stereo not drawn) |  | 5.78% (inactive)
12 | C[C@]12CCC(=O)C=C1CC[C@@H]1[C@@H]2C(=O)C[C@@]2(C)[C@H]1CC[C@]2(O)C(=O)CO |  | 14.3% (inactive)
13 | Oc1ccc(O)cc1 |  | -24.2% (inactive)
